Laboratory results: PubChem BioAssay
For some of these results: Results with a measured potency or affinity are listed apart. Active and inactive are the calls of the source. Unless noted, no rule for the calls is given here.

Tests used:
[1] = antimalarial activity against Dd2 strain (AID 2302;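 active = growth inhibition above 50% at the single 2 µM test dose, taken to imply half-maximal potency below 2 µM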;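 also: 0% = DMSO untreated growth and 100% = chloroquine plus artemisinin killed control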); details: P. falciparum Dd2 in RBCs, LDH growth readout, 72 h; at 2 µM; hits give high values
[2] = HepG2 cytotoxicity, primary screen, cytotoxicity control for P. falciparum antimalarial project, cell-based, ATP luminescence (AID 2303;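 active = inhibition above 50%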;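 also: 0% = DMSO wells and 100% = digitonin-killed cells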); details: HepG2 viability, 24-48 h, at 10 µM, hits give high values
[3] = molecular target: L-lactate dehydrogenase (Plasmodium falciparum (isolate CDC / Honduras)) (UniProt Q27743); test: PfLDH activity inhibition – cell lysate, 3D7 strain, counter-screen for P. falciparum growth inhibition project (AID 2304);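 also: 0% = vehicle and 100% = reference inhibitor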; details: P. falciparum 3D7 crude extract, LDH APAD/NBT absorbance; at 2 µM; hits give high values
[4] = inhibition of 3D7 malaria parasite growth – strain 3D7 (AID 2306);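 also: 0% = DMSO wells and 100% = chloroquine plus artemisinin control wells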; details: P. falciparum 3D7 erythrocytic growth, LDH absorbance, 72 h; at 2 µM; hits give high values
[5] = molecular target: Calcium-dependent protein kinase 1 (Plasmodium falciparum (isolate 3D7)) (UniProt P62344); test: PfCDPK1 kinase inhibitors, biochemical, TCAMS library (AID 1159585; cut-off not given, nearly all actives have IC50 up to about 0.98 µM;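 also: inhibitors leave more ATP so luminescence rises with inhibition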); details: recombinant PfCDPK1, Kinase-Glo ATP depletion luminescence
[6] = molecular target: Plasmodium falciparum protein kinase 6 (PK6, PF3D7_1337100) (UniProt Q8IDW1); test: PfPK6 kinase inhibitors, biochemical, TCAMS library (AID 1159586); details: recombinant PfPK6, Kinase-Glo ATP depletion luminescence
[7] = molecular target: Protein kinase 7 (PK7), Plasmodium falciparum 3D7 (PF3D7_0213400) (UniProt Q7YTF7); test: inhibition of Plasmodium PK7 catalytic activity – biochemical, TCAMS antimalarial set, Kinase-Glo luminescence (AID 1159587); details: recombinant PfPK7, Kinase-Glo ATP depletion luminescence
[8] = molecular target: Calcium-dependent protein kinase 4 (Plasmodium falciparum (isolate 3D7)) (UniProt Q8IBS5); test: PfCDPK4 kinase inhibitors, biochemical, TCAMS library (AID 1159588; cut-off not given, nearly all actives have IC50 up to about 0.91 µM); details: recombinant PfCDPK4, Kinase-Glo ATP depletion luminescence
Sequence of Calcium-dependent protein kinase 4 (Plasmodium falciparum (isolate 3D7)) (Q8IBS5 whole entry, looked up): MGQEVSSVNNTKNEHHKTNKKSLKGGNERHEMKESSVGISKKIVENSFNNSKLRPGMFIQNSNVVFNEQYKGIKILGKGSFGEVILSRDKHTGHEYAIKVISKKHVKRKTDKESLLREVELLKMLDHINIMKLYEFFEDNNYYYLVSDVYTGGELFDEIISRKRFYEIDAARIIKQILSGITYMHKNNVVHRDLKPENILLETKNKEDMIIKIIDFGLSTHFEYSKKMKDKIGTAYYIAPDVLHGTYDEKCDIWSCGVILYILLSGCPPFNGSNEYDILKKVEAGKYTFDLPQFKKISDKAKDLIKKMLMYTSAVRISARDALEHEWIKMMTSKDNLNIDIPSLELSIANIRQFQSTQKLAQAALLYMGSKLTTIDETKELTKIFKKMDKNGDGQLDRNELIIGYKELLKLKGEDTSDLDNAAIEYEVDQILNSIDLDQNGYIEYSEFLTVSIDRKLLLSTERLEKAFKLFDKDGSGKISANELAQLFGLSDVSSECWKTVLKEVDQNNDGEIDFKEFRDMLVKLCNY

Sequence of Protein kinase 7 (PK7), Plasmodium falciparum 3D7 (PF3D7_0213400) (Q7YTF7 1-343): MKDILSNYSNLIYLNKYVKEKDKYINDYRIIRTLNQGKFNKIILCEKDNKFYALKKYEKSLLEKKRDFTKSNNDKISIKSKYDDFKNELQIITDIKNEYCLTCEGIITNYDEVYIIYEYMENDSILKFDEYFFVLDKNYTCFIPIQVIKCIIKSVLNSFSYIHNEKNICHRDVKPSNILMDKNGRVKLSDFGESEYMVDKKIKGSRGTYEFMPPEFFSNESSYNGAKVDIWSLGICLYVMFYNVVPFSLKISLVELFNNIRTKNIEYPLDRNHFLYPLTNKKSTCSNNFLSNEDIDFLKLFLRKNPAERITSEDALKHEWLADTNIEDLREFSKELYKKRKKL
Sequence of Calcium-dependent protein kinase 1 (Plasmodium falciparum (isolate 3D7)) (P62344 whole entry, looked up): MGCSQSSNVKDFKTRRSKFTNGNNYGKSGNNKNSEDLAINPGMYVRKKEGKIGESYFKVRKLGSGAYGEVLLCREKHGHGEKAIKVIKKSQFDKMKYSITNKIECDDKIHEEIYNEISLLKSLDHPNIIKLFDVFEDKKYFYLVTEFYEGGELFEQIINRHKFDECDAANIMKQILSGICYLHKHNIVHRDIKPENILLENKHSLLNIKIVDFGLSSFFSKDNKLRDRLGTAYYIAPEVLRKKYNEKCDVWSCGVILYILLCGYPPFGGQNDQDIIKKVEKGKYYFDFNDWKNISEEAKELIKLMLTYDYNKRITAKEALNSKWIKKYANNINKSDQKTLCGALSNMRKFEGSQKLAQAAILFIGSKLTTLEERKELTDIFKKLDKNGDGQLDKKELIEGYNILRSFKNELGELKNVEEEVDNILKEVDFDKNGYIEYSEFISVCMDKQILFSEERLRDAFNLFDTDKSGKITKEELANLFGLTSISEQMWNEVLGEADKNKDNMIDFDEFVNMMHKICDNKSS
Sequence of L-lactate dehydrogenase (Plasmodium falciparum (isolate CDC / Honduras)) (Q27743 whole entry, looked up): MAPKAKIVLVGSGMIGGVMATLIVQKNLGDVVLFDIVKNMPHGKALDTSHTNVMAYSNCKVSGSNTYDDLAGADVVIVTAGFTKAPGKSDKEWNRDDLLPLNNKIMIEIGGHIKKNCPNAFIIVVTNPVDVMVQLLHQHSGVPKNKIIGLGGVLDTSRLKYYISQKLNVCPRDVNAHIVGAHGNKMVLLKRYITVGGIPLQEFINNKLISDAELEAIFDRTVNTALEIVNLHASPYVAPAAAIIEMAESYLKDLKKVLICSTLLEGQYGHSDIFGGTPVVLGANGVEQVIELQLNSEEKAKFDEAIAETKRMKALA
Sequence of Plasmodium falciparum protein kinase 6 (PK6, PF3D7_1337100) (Q8IDW1 1-305): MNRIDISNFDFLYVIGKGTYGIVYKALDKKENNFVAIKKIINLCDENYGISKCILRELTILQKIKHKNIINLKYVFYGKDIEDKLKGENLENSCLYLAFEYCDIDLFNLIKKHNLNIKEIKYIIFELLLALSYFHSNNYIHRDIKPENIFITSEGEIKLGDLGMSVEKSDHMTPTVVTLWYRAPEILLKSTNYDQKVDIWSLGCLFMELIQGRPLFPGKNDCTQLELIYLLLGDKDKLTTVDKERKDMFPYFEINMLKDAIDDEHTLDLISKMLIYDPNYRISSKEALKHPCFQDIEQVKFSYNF

CCNc1cc(C(=O)N[C@@H](Cc2ccccc2)[C@H](O)CNC2CCC(C)(C)C2)cc(N2CCCCS2(=O)=O)c1 (stereo not given in full)
inactive: inhibition [2] 3% | inhibition [3] 6% | outcome [5] | outcome [6] | outcome [7] | outcome [8]
active: growth inhibition [1] 98% | growth inhibition [4] 96%

O=C(N[C@@H](CC1CCCCC1)C(=O)NC1CCCc2ccccc21)c1ccc(O)c(-c2cccc(C(F)(F)F)c2)c1 (stereo not given in full)
inactive: inhibition [2] -4% | inhibition [3] 5% | outcome [5] | outcome [6] | outcome [7] | outcome [8]
active: growth inhibition [1] 99% | growth inhibition [4] 100%

N#Cc1ccc(C=NNc2nc3ccccc3[nH]2)cc1
active: growth inhibition [1] 71% | growth inhibition [4] 101%
inactive: inhibition [2] -4% | inhibition [3] 3% | outcome [5] | outcome [6] | outcome [7] | outcome [8]

O=C(Nc1cccc(C(F)(F)F)c1)Nc1ccc2nonc2c1
inactive: inhibition [2] -4% | inhibition [3] 5% | outcome [5] | outcome [6] | outcome [7] | outcome [8]
active: growth inhibition [1] 76% | growth inhibition [4] 98%

COc1cc(C2=NN(S(=O)(=O)c3c(C)cc(C)cc3C)CCCC2)ccc1Cl
inactive: inhibition [2] 9% | inhibition [3] 1% | outcome [5] | outcome [6] | outcome [7] | outcome [8]
active: growth inhibition [1] 76% | growth inhibition [4] 85%

O=C(/C=C/c1ccc(Cl)c(Cl)c1)NCCCCCN1CCC(NC(=O)c2ccc(F)c(F)c2)CC1
active: growth inhibition [4] 99%
inactive: growth inhibition [1] 20% | inhibition [2] 36% | inhibition [3] -3% | outcome [5] | outcome [6] | outcome [7] | outcome [8]

COc1ccc2nc3cc(Cl)ccc3c(NCc3ccccc3)c2c1
inactive: inhibition [2] 8% | inhibition [3] 5% | outcome [5] | outcome [6] | outcome [7] | outcome [8]
active: growth inhibition [1] 50% | growth inhibition [4] 101%

FC(F)(F)COc1ccc(CCNCCCCNCCc2ccc(OCC(F)(F)F)c3ccccc23)c2ccccc12
inactive: inhibition [3] 4% | outcome [5] | outcome [6] | outcome [7] | outcome [8]
active: growth inhibition [1] 70% | inhibition [2] 100% | growth inhibition [4] 99%

CC(C)(C)c1ccc(CNC(=O)c2ccc(CNC3CCC(N)CC3)s2)cc1 (stereo not given)
active: growth inhibition [4] 100%
inactive: growth inhibition [1] 10% | inhibition [2] 41% | inhibition [3] 4% | outcome [5] | outcome [6] | outcome [7] | outcome [8]

O=C(Nc1cccc(-c2ccc(CN3CCCC3)cc2)c1)c1ccc(Cl)cc1
active: growth inhibition [4] 100%
inactive: growth inhibition [1] 47% | inhibition [2] 29% | inhibition [3] -1% | outcome [5] | outcome [6] | outcome [7] | outcome [8]

CC(=O)Nc1ccc(C(=O)Nc2cccc(-c3cccc(-c4nc5c(C)cccc5[nH]4)c3)c2)cn1
inactive: inhibition [2] 16% | inhibition [3] -2% | outcome [5] | outcome [6] | outcome [7] | outcome [8]
active: growth inhibition [1] 100% | growth inhibition [4] 101%

CCOc1ccc2c(NN=Cc3ccc(F)cc3)cc(C)nc2c1
inactive: inhibition [2] 22% | inhibition [3] -3% | outcome [5] | outcome [6] | outcome [7] | outcome [8]
active: growth inhibition [1] 99% | growth inhibition [4] 101%

CN(C)C(=O)c1ccc(CN(Cc2cccc(OC(C)(C)C)c2)Cc2ccc3c(c2)OCCO3)cc1
inactive: inhibition [2] 0% | inhibition [3] -2% | outcome [5] | outcome [6] | outcome [7] | outcome [8]
active: growth inhibition [1] 96% | growth inhibition [4] 96%

COC(=O)COc1cc(C(=O)NCCCCN2CCC(c3ccc4c(c3OC)CCCC4)CC2)ccc1-c1ccc(Cl)cc1
inactive: growth inhibition [1] 21% | inhibition [2] 32% | inhibition [3] 2% | outcome [5] | outcome [6] | outcome [7] | outcome [8]
active: growth inhibition [4] 97%

O=C(NCc1cccs1)[C@H](Cc1ccccc1)Nc1ccnc(NCC2CCCCC2)n1
active: growth inhibition [1] 67% | growth inhibition [4] 83%
inactive: inhibition [2] 5% | inhibition [3] -2% | outcome [5] | outcome [6] | outcome [7] | outcome [8]

CO/C(=C\C=C\c1cc2cc(Cl)c(Cl)cc2[nH]1)C(=O)NCCCN1CCN(c2ccc(OC)cc2)CC1
inactive: growth inhibition [1] 44% | inhibition [2] 40% | inhibition [3] -7% | outcome [5] | outcome [6] | outcome [7] | outcome [8]
active: growth inhibition [4] 99%

CCN(C(=O)c1ccc(NC(=O)c2cccs2)cc1)c1nc2c(C)cccc2s1
inactive: inhibition [2] 24% | inhibition [3] -3% | outcome [5] | outcome [6] | outcome [7] | outcome [8]
active: growth inhibition [1] 85% | growth inhibition [4] 89%

Oc1ccccc1CN1CCN(C(c2ccccc2)c2ccccc2)CC1
active: growth inhibition [1] 90% | growth inhibition [4] 98%
inactive: inhibition [2] -4% | inhibition [3] -1% | outcome [5] | outcome [6] | outcome [7] | outcome [8]

Cc1cc(CNCCCCCCNCc2ccc(Cl)cc2)ccc1O
active: growth inhibition [4] 96%
inactive: growth inhibition [1] 0% | inhibition [2] 23% | inhibition [3] -2% | outcome [5] | outcome [6] | outcome [7] | outcome [8]

O=C(NCc1ccc(Cl)c(Cl)c1)c1cccc(C2CCCN(Cc3ccc4nc[nH]c4c3)C2)c1 (stereo not given)
active: growth inhibition [4] 95%
inactive: growth inhibition [1] 30% | inhibition [2] 3% | inhibition [3] 5% | outcome [5] | outcome [6] | outcome [7] | outcome [8]
